Inconclusive results are not listed. Where a call stands in place of a potency, no number is given. Activity calls are given as the source filed them. The call rests on the fitted dose curve; in most records, active means well fitted inhibition curve with a large enough effect; inconclusive means small, poorly fitted or top-dose-only effect; inactive means flat fitted curve, though single readings scatter.
assay: P-glycoprotein substrates identified in KB-8-5-11 adenocarcinoma cell line, qHTS therapeutic library screen (AID 1346987); details: KB-8-5-11 (P-gp overexpressing) viability, CellTiter-Glo, 72 h; series mostly up to 44.5 µM; further: nearly all actives have a fitted effect of over 65% in size
Method in brief: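 KB-8-5-11, a colchicine-selected P-gp-overexpressing KB-3-1 subline, was grown without colchicine for the assay. Cells were seeded at 500 cells/well, dosed in concentration-response and incubated 72 h at 37 degree C, 5% CO2. Viability was read by CellTiter-Glo luminescence.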

| Structure (SMILES) | Potency | activity change, negative = cytotoxicity |
| --- | --- | --- |
| COc1cc([C@H]2OC[C@@H]3[C@@H](c4ccc(O[C@@H]5O[C@H](CO)[C@@H](O)[C@H](O)[C@H]5O)c(OC)c4)OC[C@]23O)ccc1O | inactive | – |
| O=C1C[C@@H](c2ccc(O)cc2)Oc2cc(O)ccc21 | inactive | – |
| CC(C)(C)NCc1cc(Nc2ccnc3cc(Cl)ccc23)c2c(c1O)CCCC2 | – | 0.372% [at 0.354 µM] (inactive) |
| CC(=O)OC1C(O)CC(O[C@@H]2O[C@H](CO)[C@@H](O)[C@H](O)[C@H]2O)C2CCC3C(=O)OC(c4ccoc4)CC3(C)C21 (stereo partly specified) | inactive | – |
| C=C(C)C1CC2(CO)C(=CC1=O)CCC(O)C2C (stereo unspecified) | inactive | – |
| C/C=C(\C)C(=O)O[C@H]1[C@@H](O[C@]2(COC(=O)CC(C)C)O[C@H](COC(=O)C(C)C)[C@@H](OC(C)=O)[C@@H]2O)O[C@H](COC(C)=O)[C@@H](O)[C@@H]1O | inactive | – |
| O=C(O)c1cnn(-c2nc3cc(OC(F)(F)F)c(Cl)cc3[nH]2)c1 | inactive | – |
| C=C1C(OC(C)=O)C(=O)C2C(C)(C)C(OC(C)=O)CCC2(C)C1CC(OC(C)=O)/C(C)=C/COC(C)=O (stereo unspecified) | inactive | – |
| O=C(O[C@H]1[C@@H]2C=CO[C@@H](O[C@@H]3O[C@H](CO)[C@@H](O)[C@H](O)[C@H]3O)[C@@H]2[C@@]2(CO)O[C@@H]12)c1ccc(O)cc1 | inactive | – |
| O=C(O)c1cc(O)c2cccc(O)c2c1O[C@@H]1O[C@H](CO)[C@@H](O)[C@H](O)[C@H]1O | inactive | – |
| CC(C)=CC/C=C(/C)[C@H]1CC[C@]2(C)[C@@H]1[C@H](O)CC1[C@@]3(C)CC[C@H](O)C(C)(C)[C@@H]3[C@@H](O[C@@H]3O[C@H](CO)[C@@H](O)[C@H](O)[C@H]3O[C@@H]3O[C@@H](C)[C@H](O)[C@@H](O)[C@H]3O)C[C@]12C (stereo partly specified) | inactive | – |
